Results from PubChem BioAssay (NCI).
About 79,000 compounds went through this panel and 15% of them were active in at least one assay; those are over-represented in the sample as a whole. A number with no mark means an inactive call. Activity calls are given as the source filed them. Cut-off read from the data, not from the text of the source: active = growth inhibition above about 70%; inactive = the rest.

Tests used:
[1] = NCI Yeast Anticancer Drug Screen. Data for the rad50 strain (AID 155);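 note: 0% = growth of vehicle-only cultures of the same strain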; conditions: S. cerevisiae rad50 strain growth inhibition, active compounds read high
How it was run: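 DNA repair mutant yeast, compound exposure, growth read-out; inhibition is taken relative to vehicle.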

[2] = NCI Yeast Anticancer Drug Screen. Data for the mec2-1 strain (AID 157); conditions: S. cerevisiae mec2-1 strain, active compounds read high
How it was run: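 Compounds were applied to mec2-1 yeast cells. Their growth was then compared with that of vehicle-treated cultures to give growth inhibition.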

[3] = NCI Yeast Anticancer Drug Screen. Data for the sgs1 mgt1 strain (AID 161);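 note: 0% = growth of cultures given vehicle only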; conditions: S. cerevisiae sgs1 mgt1 strain, active compounds read high
How it was run: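 Yeast cells carrying a defined DNA-repair defect were exposed to test compounds. Growth inhibition was measured relative to vehicle-treated controls.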

[4] = NCI Yeast Anticancer Drug Screen. Data for the cln2 rad14 strain (AID 165);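 note: 0% = growth equal to vehicle treated cultures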; conditions: S. cerevisiae cln2 rad14 strain, active compounds read high
How it was run: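 Strain: cln2 rad14 yeast, altered in cell cycle control and DNA damage repair. Read-out: growth inhibition vs vehicle.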

[5] = NCI Yeast Anticancer Drug Screen. Data for the bub3 strain (AID 167); conditions: S. cerevisiae bub3 mutant strain, active compounds read high
How it was run: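 In this screen, a yeast mutant lacking normal mitotic checkpoint function is challenged with compound. Relative growth versus vehicle gives the inhibition value.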

[6] = NCI Yeast Anticancer Drug Screen. Data for the mlh1 rad18 strain (AID 175); conditions: S. cerevisiae mlh1 rad18 strain growth inhibition, active compounds read high
How it was run: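 A repair-deficient yeast strain is exposed to test compound, and growth is scored relative to vehicle-treated controls.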

[7] = at 5.0 µM (retest, dose inferred, filed as 0.5)
[8] = at 50.0 µM (retest, dose inferred, filed as 5.0)

| SMILES | growth inhibition [1, 7] | growth inhibition [1, 8] | growth inhibition ([1]; at 50.0 µM) | growth inhibition [2, 7] | growth inhibition [2, 8] | growth inhibition ([2]; at 50.0 µM) | growth inhibition [3, 7] | growth inhibition [3, 8] | growth inhibition ([3]; at 50.0 µM) | growth inhibition [4, 7] | growth inhibition [4, 8] | growth inhibition ([4]; at 50.0 µM) | growth inhibition [5, 7] | growth inhibition [5, 8] | growth inhibition ([5]; at 50.0 µM) | growth inhibition [6, 7] | growth inhibition [6, 8] | growth inhibition ([6]; at 50.0 µM) |
| --- | --- | --- | --- | --- | --- | --- | --- | --- | --- | --- | --- | --- | --- | --- | --- | --- | --- | --- |
| CC1=NN(c2nc(N)nc(NS(=O)(=O)c3cc(C)c(Cl)cc3S)n2)C(C)(C)C1 | 29% | 13% | 9.1% | -1% | -12% | -9.55% | -2% | 9% | 35.9% | 4% | 10% | 46.2% | 11% | -17% | 9.85% | -3% | 4% | 20% |
| O=C(O)/C(=C/c1ccccc1)c1ccccc1.[Ag] | 99% (active) | 99% (active) | 99.4% (active) | 100% (active) | 99% (active) | 94.5% (active) | 100% (active) | 100% (active) | 99.3% (active) | -14% | 99% (active) | 78.8% (active) | 100% (active) | 98% (active) | 93.7% (active) | 99% (active) | 99% (active) | 99.4% (active) |
| N#CC=Cc1ccc([N+](=O)[O-])s1 (mixture of isomers) | 41% | 99% (active) | 89.8% (active) | 39% | 98% (active) | 90.8% (active) | 59% | 99% (active) | 90.8% (active) | 32% | 99% (active) | 90.8% (active) | 70% (active) | 99% (active) | 88.5% (active) | 50% | 98% (active) | 91.1% (active) |
| CCCCCC1OC1CC1OC1CCCCCCCC(=O)OC (stereo not given) | -2% | 1% | 36.5% | -1% | -2% | 18.8% | -4% | 4% | 40.4% | -4% | -8% | -27.4% | -1% | -7% | 50.1% | 4% | 1% | 59% |
| CS(=O)(=O)OCCN(CCOS(C)(=O)=O)c1ccc(C=Nc2cc(Cl)c(O)c(Cl)c2)c(Cl)c1 | -1% | 28% | 46.6% | 42% | 4% | -5% | -1% | 32% | 38.5% | 0% | 3% | -23.1% | -1% | -1% | 1.25% | 9% | 57% | 86% (active) |
| CCCCCCC(OCCC)OCCC | -4% | -3% | 35.8% | -28% | -1% | -15.6% | -3% | -1% | 5% | -2% | 1% | 74% (active) | -10% | -6% | -0.5% | -2% | -1% | 38.4% |
| O=C(c1ccc(Br)cc1)C1OC12C(=O)Nc1ccccc12 (stereo not given) | 46% | 99% (active) | 99.7% (active) | 99% (active) | 99% (active) | 99.7% (active) | 84% (active) | 100% (active) | 99.7% (active) | 49% | 99% (active) | 99.1% (active) | 99% (active) | 99% (active) | 99.6% (active) | 99% (active) | 99% (active) | 99.5% (active) |
| CCOC(=O)C(Cc1ccc(O)c(C=O)c1)NC(C)=O (stereo not given) | -13% | 7% | -19.7% | -9% | 20% | -7.45% | -22% | 2% | 0.3% | 3% | 39% | -8.75% | -1% | 3% | 0.05% | -7% | -10% | -1.55% |
| Cc1ccc(S(=O)(=O)C(=S)Sc2ccccc2)cc1 | 6% | 82% (active) | 45.5% | 8% | 89% (active) | 39.5% | 10% | 88% (active) | 80.6% (active) | 6% | 63% | 33.7% | 17% | 90% (active) | 36.5% | 11% | 92% (active) | 79.8% (active) |
| Cn1c2c(c3ccccc31)CCN(CCCN1CCN(c3ccccc3)CC1)C2=O | 49% | 49% | 90.1% (active) | 43% | 43% | 89.2% (active) | 58% | 58% | 90.4% (active) | 38% | 38% | 91.5% (active) | 51% | 51% | 91.3% (active) | 41% | 41% | 84.7% (active) |
